Screen size: about 52,000 compounds; about 4,300 (8.3%) were called active. The sample as a whole holds a higher share of actives than the screen did. Values without a mark were called inactive. Cut-off read from the data, not from the text of the source: active = survival mostly below about 52% (no sharp cut-off); inactive = mostly above about 56%.

The experiment deals with DeltatarO mutant. Put plainly: S. aureus survival, RN4220 and DeltatarO strains – OD600, teichoic acid synthesis inhibitors, primary screen (AID 463173). The conditions noted are these: S. aureus RN4220 wild type/DeltatarO growth, OD600, 18 h, stronger effect = lower value, screened at 18.75 µg/mL (by protocol).
As for `COc1cc(NC(=O)C(Cc2ccccc2)NS(=O)(=O)c2cccc3nsnc23)cc(OC)c1` (stereo not drawn), the survival was 72%.
Regarding `CCC(Cn1nnc2ccccc2c1=O)NC(=O)Nc1ccccc1Cl` (stereo not drawn), the survival was 85%.
In the case of `Cc1ccc(S(=O)(=O)c2c(Nc3ccc(C)c(C)c3)sc(C(=O)c3ccc4c(c3)OCO4)c2N)cc1`, the survival was 125%.
As to `O=C(OCc1ccccc1)Sc1nnc(-c2ccccc2Cl)o1`, the survival is 90%.
`CC1CCCCN1Cc1c(O)ccc2c(=O)c(-c3ccccc3Cl)c(C(F)(F)F)oc12` (stereo not drawn): the survival is 55%.
Regarding `CCc1c(C)sc2c1CCN(C(=O)Nc1ccccc1C(=O)OC)C2c1ccc(F)cc1` (stereo not drawn), the survival is 105%.
In the case of `Cc1ccc(Cl)cc1N1CCN(C(=O)c2cc(S(=O)(=O)N3CCCC3)c[nH]2)CC1`, the survival is 88%.
As for `O=C(COC(=O)c1ccccc1Cl)Nc1nccs1`, the survival is 94%.
Consider `COc1ccc(OC)c(CNC(=O)CCc2c(C)nc3c(c2C)c(=O)n(C)c(=O)n3C)c1`, for which the survival was 89%.
For `CCc1nc2ccc(C(=O)NCCc3ccc(OC)c(OC)c3)cc2nc1CC`, the survival was 88%.
Consider `COc1ccc(CCNC(=O)Cn2c(=O)n(-c3cc(OC)c(OC)c(OC)c3)c(=O)c3ccccc32)cc1OC`, for which the survival is 81%.
In the case of `Cc1c(CCNS(=O)(=O)c2ccccc2)sc2nc(-c3ccc(Cl)cc3)nn12`, the survival was 6% (active).
The result for `CCCCSCc1ccc(C(=O)O)o1` reads 77%.
Then `CCCNC(=O)c1cnc2sc(N3CCCCC3)nn2c1=O`, with 99%; and `O=C(Nc1cccc(F)c1)/C(=C\c1cccs1)NC(=O)c1cccs1`, with 79%; and `Cc1cccc(-c2nc(CCNC(=O)Cc3ccc(F)cc3)cs2)c1`, with 55%.
Then `CCCSc1oc(-c2ccco2)nc1S(=O)(=O)c1ccc(Cl)cc1`, with 51%; and `Cc1c(C(=O)NCCN(C)C)sc2nc3n(c(=O)c12)CCC3`, with 87%; and `COc1ccc(N2CC(NC(=O)c3ccc(S(=O)(=O)N4CCCC4)cc3)CC2=O)cc1` (stereo not drawn), with 112%.
On to `COc1ccc(Br)c2c1-c1nc(NC(=O)c3ccccc3SC)sc1C2`, for which the survival is 105%.
On to `Cc1cccc(-c2nc(CSCC(=O)N3CCN(c4ccccc4)CC3)c(C)o2)c1`, for which the survival is 17% (active).
In the case of `N#Cc1c2c(c(N3CCOCC3)[nH]c1=S)CCCC2`, the survival was 94%.
The result for `COc1cc(C(=O)N2CCN(c3ccc(Nc4ccccc4)nn3)CC2)cc(OC)c1OC` reads 80%.
With `COc1cccc(N2C(=O)N(CC(=O)NCc3cccc(OC)c3OC)c3ccccc3S2(=O)=O)c1`, the survival was 95%.
Take `CCCn1c2ccccc2c2cnn(CC(=O)NCCCOC(C)C)c(=O)c21`: the survival is -5% (active).
On to `O=C(Cc1ccccc1)Nc1sc2c(c1C(=O)Nc1ccc(Br)cc1)CCC2`, for which the survival is 55%.
The result for `COc1ccc(NCc2cccn2-c2nnc(N3CCOCC3)s2)c(OC)c1` reads 78%; that for `CCOC(=O)c1nc(Nc2ccc(Cl)cc2)c2c(C)noc2n1`, 68%; that for `COc1ccccc1CNc1nc2ccccc2c2nc(-c3cccnc3)nn12`, 48% (active).
`Cc1ccc(/C=C/C(=O)N2CCC(c3nc4ccccc4o3)CC2)cc1`: the survival is 87%.
Turning to `CC1CCCN(S(=O)(=O)c2ccc(NC(=O)CSc3nc4ccccc4o3)cc2)C1` (stereo not drawn), the survival is 58%.
Then `COC(=O)c1cc2sc(C)cc2n1Cc1cccc(OC)c1`, with 1% (active).
For the molecule `Cc1ccc(C(C)C)c(OCC(=O)Nc2cccc(NC(=O)c3ccco3)c2)c1`, the survival was 10% (active).
Then `CCOc1ccc(/C=C/C(=O)Nc2sc3c(c2C(=O)OC)CCC3)cc1`, with 75%.
Turning to `COc1cccc(NC(=O)CSc2cc(C)c3ccccc3n2)c1`, the survival was 72%.
`CC(C)OCCCN1C(=O)c2[nH]nc(-c3ccccc3O)c2C1c1ccc(OCc2ccccc2)cc1` (stereo not drawn): the survival is 28% (active).
`COc1ccc(NC(=O)c2sc3nc4c(cc3c2N)CCCCCC4)c(OC)c1`: the survival was 62%.
The result for `Cc1cccc(NC(=O)CSc2nc(=O)n(CCN3CCOCC3)c3c2CCC3)c1` reads 86%; that for `CCCCSCCCNC(=O)c1c[nH]c2ccc(S(=O)(=O)Nc3cccc(OC)c3)cc2c1=O`, 90%.
Consider `Cc1cccc(NC(=O)CSc2nc3n[nH]c(C)c3c(=N)n2-c2cccc(Cl)c2)c1`, for which the survival was 55%.
The result for `COc1cccc(NC(=O)c2cc(CN3CCOCC3)on2)c1` reads 88%; that for `COc1cccc(OCc2nc3ccccc3n2CCOc2ccc(C)cc2)c1`, 36% (active); that for `O=C(CCC(=O)N1CC2CCCN2c2ccccc21)NCc1ccccc1` (stereo not drawn), 74%.
Then `COc1ccccc1-c1nc(S(=O)(=O)c2ccc(Cl)cc2)c(N2CCCCCC2)o1`, with 60%.
In the case of `CC(C)(C)C1CCc2nc(NC(=O)Cc3ccccc3)sc2C1` (stereo not drawn), the survival is 19% (active).
In the case of `CCCOc1ccc(OC(=O)c2c(-c3ccccc3Cl)noc2C)cc1`, the survival is 84%.
As to `Cc1oc2ccc(O)c(CN3CCCC3)c2c1C(=O)Nc1cccc(Cl)c1C`, the survival is 71%.
Then `Cc1ccc(C)c(NC(=O)c2nc(S(=O)(=O)Cc3ccc(F)cc3)ncc2Cl)c1`, with 99%; and `COc1ccc(CNC(=O)CCc2c(C)nn(-c3ccc(N4CCCCC4)nn3)c2C)c(OC)c1`, with 52% (active); and `O=C(CC1Nc2cccc3cccc(c23)NC1=O)Nc1ccc(F)cc1` (stereo not drawn), with 111%.
On to `COc1ccc(N2CCN(C(c3ccccc3)c3nnc(-c4ccccc4Cl)o3)CC2)cc1` (stereo not drawn), for which the survival is 49%.
Turning to `N#C/C(=C\c1ccc(OCc2ccc(Cl)cc2Cl)cc1)c1nc2ccccc2[nH]1`, the survival is 103%.
`O=C(c1ccc2c(c1)N(Cc1ccc(Cl)cc1)C(=O)c1ccccc1S2(=O)=O)N1CCN(Cc2ccccc2)CC1`: the survival is 78%.
Then `CCc1ccc(NC(=O)CN2C(=O)C(c3ccc(F)cc3)=NC2(C)C)cc1`, with 81%; and `CCOc1ccc(N2C(=O)N(Cc3ccc(C)cc3C)c3ccccc3S2(=O)=O)cc1`, with 94%.
The result for `O=C(Cn1c(=O)nc(-c2ccccc2)c2ccccc21)Nc1ccc(Cl)c(C(F)(F)F)c1` reads 90%.
As for `O=C(CCC1N=C2c3ccccc3N=C(SCc3ccc(Cl)cc3)N2C1=O)N1CCN(c2ccccc2)CC1` (stereo not drawn), the survival is 91%.
Take `CC(=O)Nc1nonc1-c1nnc(SCC(=O)Nc2ccc(C)cc2)n1-c1ccccc1`: the survival is 53%.
